Source: PubChem BioAssay (NCI)
This is part of a sample that, as a whole, favours compounds with a hit. Of some 83,000 tested, about 20% had one in any assay.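 Values shown are percent growth following 48 h exposure of cells in 96-well plates to a single concentration of compound; below 10 was considered active.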 The source made the active and inactive calls.

Columns and labels:
Test in all cases: NCI-60 one-dose screen, 48 h (100 = growth as untreated, 0 = no growth, -100 = all killed)
Conditions in all cases: 10 µM
NCI-H23 lung = system: NCI-H23 lung
NCI-H226 lung = system: NCI-H226 lung
NCI-H522 lung = system: NCI-H522 lung
A549/ATCC NSCLC = system: A549/ATCC NSCLC
786-0 renal = system: 786-0 renal
COLO 205 colon = system: COLO 205 colon
DU-145 prostate = system: DU-145 prostate
K-562 leukemia = system: K-562 leukemia
MALME-3M melanoma = system: MALME-3M melanoma
MDA-MB-231 breast = system: MDA-MB-231 breast
RXF 393 renal = system: RXF 393 renal
SF-268 CNS = system: SF-268 CNS
SF-295 CNS = system: SF-295 CNS
SF-539 CNS = system: SF-539 CNS
M14 melanoma = system: M14 melanoma
NCI-H460 lung = system: NCI-H460 lung
HOP-62 NSCLC = system: HOP-62 NSCLC
HOP-92 NSCLC = system: HOP-92 NSCLC
UACC-257 melanoma = system: UACC-257 melanoma
NCI-H322M lung = system: NCI-H322M lung

Measured: growth

COc1ccc(-c2cc(-c3cc(OC)ccc3OC)nc(N)c2C#N)cc1
inactive: NCI-H23 lung 68.8% | NCI-H226 lung 63.7% | NCI-H522 lung 23.6% | A549/ATCC NSCLC 62.6% | 786-0 renal 66.2% | COLO 205 colon 57.1% | DU-145 prostate 96.2% | K-562 leukemia 89.5% | MALME-3M melanoma 36.9% | MDA-MB-231 breast 56.3% | RXF 393 renal 70.5% | SF-268 CNS 40.1% | SF-295 CNS 64.7% | SF-539 CNS 57.8% | M14 melanoma 79.8%

C=C/C(C)=C/C[C@]1(C)[C@H](C)[C@@H](OC(=O)CCC)[C@H](O)[C@@]23C(=C[C@H](OC)C[C@@H]12)[C@@H](OC(=O)CCC)O[C@H]3OC(C)=O
inactive: A549/ATCC NSCLC 12.5% | DU-145 prostate 14.3% | K-562 leukemia 10.3%
active: NCI-H23 lung -15.9% | NCI-H460 lung 2.97% | NCI-H522 lung -80.9% | 786-0 renal -79.9% | MALME-3M melanoma -63.7% | MDA-MB-231 breast -62.7% | RXF 393 renal -89.4% | SF-268 CNS -8.13% | SF-295 CNS -59.6% | SF-539 CNS -74.4% | M14 melanoma -45.7%

C=CCN(CC=C)C(=O)[C@H](CC)[C@@H]1CC[C@@H](C)[C@@H]([C@H](C)[C@@H](O)[C@@H](C)C(=O)[C@H](CC)C2O[C@]3(C=CC(=O)[C@]4(CC[C@@](C)([C@H]5CC[C@](O)(CC)[C@H](C)O5)O4)O3)[C@H](C)C[C@@H]2C)O1 (stereo partly drawn)
active: HOP-92 NSCLC -8.35% | COLO 205 colon 1.18% | MALME-3M melanoma -25.1% | SF-295 CNS 5.69%
inactive: NCI-H23 lung 18.6% | HOP-62 NSCLC 31.4% | NCI-H460 lung 15.2% | NCI-H522 lung 11.6% | A549/ATCC NSCLC 24.1% | 786-0 renal 44.3% | DU-145 prostate 74.8% | K-562 leukemia 18.7% | MDA-MB-231 breast 23.1% | RXF 393 renal 21.4% | SF-268 CNS 58.9% | SF-539 CNS 53.2% | UACC-257 melanoma 20.6% | M14 melanoma 17.3%

O=C(Nc1ccc(OS(=O)(=O)c2ccccc2)cc1)C1CCCCC1
inactive: NCI-H23 lung 88% | HOP-62 NSCLC 94.5% | NCI-H460 lung 99.8% | HOP-92 NSCLC 98.5% | NCI-H522 lung 75.4% | A549/ATCC NSCLC 90.5% | 786-0 renal 89.9% | COLO 205 colon 97% | DU-145 prostate 92.8% | K-562 leukemia 60.6% | MALME-3M melanoma 81.9% | MDA-MB-231 breast 73.1% | RXF 393 renal 87.5% | SF-268 CNS 90.2% | SF-295 CNS 89.7% | SF-539 CNS 80.4% | M14 melanoma 70.3%

CC(=O)N[C@H](C(=O)N[C@@H](CCCNC(=N)N)C(=O)N[C@@H](CCCCN)C(=O)N[C@@H](CCCNC(=N)N)C(=O)NC(C(=O)N[C@@H](CC(C)C)C(=O)N[C@@H](CCCNC(=N)N)C(=O)N[C@@]1(C)CCC/C=C\CCC[C@@](C)(C(=O)N[C@@H](CCCNC(=N)N)C(=O)N[C@@H](CCC(=O)O)C(=O)N[C@@H](CC(C)C)C(=O)N[C@H](C(=O)N[C@@H](CCC(=O)O)C(N)=O)C(C)C)NC(=O)[C@H](CCC(N)=O)NC(=O)[C@H](CC(C)C)NC(=O)[C@H](CC(C)C)NC1=O)[C@@H](C)O)C(C)C (stereo partly drawn)
active: NCI-H23 lung -34.6% | NCI-H460 lung -63.6% | HOP-92 NSCLC -76% | 786-0 renal -85.6% | DU-145 prostate -58.3% | K-562 leukemia -44.5% | MALME-3M melanoma -68.7% | MDA-MB-231 breast -52.1% | RXF 393 renal -43.9% | SF-268 CNS -80.9% | SF-295 CNS -4.34% | SF-539 CNS -78% | M14 melanoma -61.2%
inactive: NCI-H522 lung 36.5% | A549/ATCC NSCLC 27.8%

CC(=O)O[C@@]12CO[C@@H]1C[C@H](O)[C@@]1(C)C(=O)[C@H](O)C3=C(C)[C@@H](OC(=O)[C@H](O)[C@@H](NC(=O)OC(C)(C)C)c4ccccc4)C[C@@](O)([C@@H](OC(=O)c4ccccc4)C12)C3(C)C (stereo partly drawn)
active: COLO 205 colon 0.921% | DU-145 prostate -10.4% | SF-295 CNS -23%
inactive: NCI-H23 lung 31.8% | HOP-92 NSCLC 56.3% | A549/ATCC NSCLC 38.8% | 786-0 renal 54% | MALME-3M melanoma 76.5% | MDA-MB-231 breast 45.5% | RXF 393 renal 23.7% | SF-268 CNS 51.8% | SF-539 CNS 23% | UACC-257 melanoma 74% | M14 melanoma 36%

S=C(SSC(=S)N(c1ccccc1)c1ccccc1)N(c1ccccc1)c1ccccc1
inactive: NCI-H23 lung 100% | HOP-62 NSCLC 97.6% | NCI-H460 lung 106% | HOP-92 NSCLC 86.2% | NCI-H522 lung 81.1% | A549/ATCC NSCLC 82% | 786-0 renal 105% | DU-145 prostate 109% | K-562 leukemia 104% | MALME-3M melanoma 99% | MDA-MB-231 breast 114% | RXF 393 renal 111% | SF-268 CNS 97.8% | SF-295 CNS 102% | SF-539 CNS 109% | UACC-257 melanoma 81.7% | M14 melanoma 101%

S=c1cnc2ccccc2[nH]1
inactive: NCI-H23 lung 98.4% | HOP-62 NSCLC 93.3% | NCI-H460 lung 96.3% | HOP-92 NSCLC 79.4% | NCI-H522 lung 95.5% | A549/ATCC NSCLC 93.5% | 786-0 renal 98.9% | COLO 205 colon 95% | DU-145 prostate 103% | K-562 leukemia 99.8% | MALME-3M melanoma 84.6% | MDA-MB-231 breast 111% | RXF 393 renal 114% | SF-268 CNS 95.7% | SF-295 CNS 103% | UACC-257 melanoma 99.1% | M14 melanoma 89%
active: SF-539 CNS -10.4%

Cc1ccc(S(=O)(=O)N/N=C2\CCCc3ccccc32)cc1
inactive: NCI-H23 lung 87.1% | HOP-62 NSCLC 108% | NCI-H460 lung 96.7% | NCI-H522 lung 103% | A549/ATCC NSCLC 101% | 786-0 renal 116% | COLO 205 colon 115% | DU-145 prostate 114% | K-562 leukemia 97.2% | MALME-3M melanoma 105% | MDA-MB-231 breast 108% | RXF 393 renal 103% | SF-268 CNS 102% | SF-295 CNS 104% | SF-539 CNS 108% | UACC-257 melanoma 93.8% | M14 melanoma 118%

COc1ccc(-c2csc(NC(=O)c3ccc(Cc4n[nH]c(=O)c5cccnc45)cc3)n2)cc1
inactive: NCI-H23 lung 80.4% | HOP-62 NSCLC 92% | NCI-H460 lung 97.4% | HOP-92 NSCLC 75.3% | NCI-H522 lung 80.7% | A549/ATCC NSCLC 101% | 786-0 renal 99.2% | COLO 205 colon 110% | DU-145 prostate 108% | K-562 leukemia 82.9% | MALME-3M melanoma 86.8% | MDA-MB-231 breast 79.7% | RXF 393 renal 72.4% | SF-268 CNS 97.1% | SF-295 CNS 86.6% | SF-539 CNS 87.1% | UACC-257 melanoma 94.5% | M14 melanoma 103%

COc1cc(-c2csc(NC(=O)Nc3cc(C(F)(F)F)cc(C(F)(F)F)c3)n2)cc(OC)c1OC
active: NCI-H23 lung 4.18% | HOP-92 NSCLC -25.9% | NCI-H522 lung -14.6% | MALME-3M melanoma 6.56% | SF-295 CNS -10.4%
inactive: HOP-62 NSCLC 13.1% | NCI-H460 lung 10.9% | A549/ATCC NSCLC 11.9% | 786-0 renal 13.4% | DU-145 prostate 20.3% | K-562 leukemia 17.5% | MDA-MB-231 breast 14.4% | RXF 393 renal 47% | SF-268 CNS 32.7% | SF-539 CNS 23% | M14 melanoma 21.9%

C[C@]12CC[C@@H]3c4ccc(O)cc4CC[C@H]3[C@@H]1CC[C@@H]2NS(=O)(=O)c1ccc(C(F)(F)F)cc1
active: NCI-H460 lung 3.9% | COLO 205 colon 9.34% | MALME-3M melanoma 9.1%
inactive: NCI-H23 lung 56.4% | NCI-H322M lung 63.8% | A549/ATCC NSCLC 23.5% | 786-0 renal 57.4% | DU-145 prostate 69.8% | K-562 leukemia 22.5% | MDA-MB-231 breast 67.2% | RXF 393 renal 22.9% | SF-268 CNS 57% | SF-295 CNS 30.9% | SF-539 CNS 78.1% | UACC-257 melanoma 73.6% | M14 melanoma 36.6%

COc1ccc(-c2nn(-c3cccc(Cl)c3)cc2-c2cc(-c3ccccc3)[nH]c(=O)c2C#N)cc1
inactive: NCI-H23 lung 26.6% | NCI-H460 lung 31.6% | NCI-H522 lung 44% | A549/ATCC NSCLC 39.7% | COLO 205 colon 60.7% | DU-145 prostate 47.1% | K-562 leukemia 44.9% | MALME-3M melanoma 24.7% | SF-268 CNS 34.8% | UACC-257 melanoma 75.5% | M14 melanoma 32.5%
active: HOP-92 NSCLC -28% | 786-0 renal 6.65% | MDA-MB-231 breast -8.6% | RXF 393 renal -25.6% | SF-295 CNS -36% | SF-539 CNS -45.9%

COc1cc2c3c(n(C4CCN(C)CC4)c(=O)c2cc1OC)-c1cc2c(cc1C3=O)OCO2
active: NCI-H522 lung 8.85% | SF-539 CNS -55.5%
inactive: NCI-H23 lung 52.4% | NCI-H460 lung 19.8% | A549/ATCC NSCLC 55% | 786-0 renal 55.4% | COLO 205 colon 59.5% | DU-145 prostate 78.4% | K-562 leukemia 81.2% | MALME-3M melanoma 89.5% | MDA-MB-231 breast 43.6% | RXF 393 renal 68.2% | SF-268 CNS 50.5% | SF-295 CNS 46.7% | M14 melanoma 60.9%

Cc1cc(SCc2ccccc2)nc(N)n1
inactive: NCI-H23 lung 97.3% | HOP-62 NSCLC 105% | NCI-H460 lung 111% | HOP-92 NSCLC 85.2% | A549/ATCC NSCLC 105% | 786-0 renal 79.1% | COLO 205 colon 127% | DU-145 prostate 104% | K-562 leukemia 105% | MDA-MB-231 breast 107% | RXF 393 renal 124% | SF-268 CNS 100% | SF-295 CNS 102% | UACC-257 melanoma 125% | M14 melanoma 115%
active: MALME-3M melanoma -0.674%
